Reference: PubChem BioAssay
Several values for one entry are separate records, joined by “and”; a condition that tells them apart may be missing. Equal values may be shown once. Activity calls are given as the source filed them. Cut-off read from the data, not from the text of the source: active = fold change permeability below about 0.7 or above about 1.3; inactive = in between.

assay: modulators of brain endothelial barrier permeability, primary screen, cell-based, FITC-avidin fluorescence, HTS (AID 1963498); conditions: actives lie on both sides; note: test concentration not given here

Compound	fold change permeability
CC(C(O)c1ccc(O)cc1)N1CCC(Cc2ccccc2)CC1 (stereo not drawn)	1.3 (active)
S=C(NC1CCCCC1)N1CCC(c2cnc[nH]2)CC1	1.6 (active)
CC(C)(C)c1cc(C(C)(C)C)c2c(c1)C(O)(C(F)(F)F)C(=O)O2 (stereo not drawn)	1.2 (inactive)
Cc1nccc2c1[nH]c1ccccc12	1.2 (inactive)
Clc1cnc(Oc2ccc(Oc3ncc(Cl)cc3Cl)cc2)c(Cl)c1	1.4 (active)
COc1ccc(C(=O)N2CCCC2=O)cc1	1 (inactive)
CN(C(=O)Cc1ccc(Cl)c(Cl)c1)C(CN1CCCC1)c1cccc(OCC(=O)O)c1 (stereo not drawn)	1.1 (inactive)
CCCC[N+]1(C)C2CC(OC(=O)[C@H](CO)c3ccccc3)CC1C1OC12 (stereo partly drawn)	0.8 (inactive)
COc1ccc(C(CN(C)C)C2(O)CCCCC2)cc1 (stereo not drawn)	1 (inactive)
CCN1CCN(C(=O)Cc2ccc(Nc3ncc(F)c(Nc4ccc(C(=O)Nc5ccccc5Cl)cc4)n3)cc2)CC1	1.1 (inactive)
O=C1CCCN1CC#CCN1CCCC1	0.8 (inactive)
CCCCc1ccc(C(=O)O)nc1	0.8 (inactive)
CC(C)Oc1cccnc1N(C)C1CCN(Cc2ccccc2)CC1	1.5 (active)
Clc1ccc(C(Cn2ccnc2)OCc2csc3c(Cl)cccc23)c(Cl)c1 (stereo not drawn)	1.2 (inactive)
Nc1ccncc1	0.9 (inactive)
NC(N)=NOCC[C@H](N)C(=O)O	1 (inactive) and 0.8 (inactive)
Fc1ccc(C(OCCN2CCN(CCCc3ccccc3)CC2)c2ccc(F)cc2)cc1	1.6 (active)
CC(=O)c1c(O)c(C)c(O)c(Cc2c(O)c3c(c(C(=O)/C=C/c4ccccc4)c2O)OC(C)(C)C=C3)c1O	2 (active)
